# Data from PubChem BioAssay (EPA / NIEHS).
# Records with an inconclusive call do not appear. Activity calls are given as the source filed them. Rule for the calls: active = hit-call score of the fitted dose curve at least 0.9, where 1 is the maximum; inconclusive = response in the unintended direction; inactive = score below 0.9.
# Target: Estrogen receptor beta (Homo sapiens) (UniProt Q92731)
# Assay: OT_ER_ERbERb_0480: Odyssey Thera (OT) 8-hour HEK293T Protein-Complementation Assay for Estrogen Receptor-beta/-beta Homodimer (AID 2283357);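 note: active means signal gain over DMSO baseline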
# Method in brief: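 Cells (HEK293T, stable ER-beta LBD PCA pair) are treated 8 hours, fixed and Draq5-stained; signal is fluorescence intensity increase relative to vehicle, fitted in the gain direction.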
# Sequence of Estrogen receptor beta (Homo sapiens) (Q92731 whole entry, looked up): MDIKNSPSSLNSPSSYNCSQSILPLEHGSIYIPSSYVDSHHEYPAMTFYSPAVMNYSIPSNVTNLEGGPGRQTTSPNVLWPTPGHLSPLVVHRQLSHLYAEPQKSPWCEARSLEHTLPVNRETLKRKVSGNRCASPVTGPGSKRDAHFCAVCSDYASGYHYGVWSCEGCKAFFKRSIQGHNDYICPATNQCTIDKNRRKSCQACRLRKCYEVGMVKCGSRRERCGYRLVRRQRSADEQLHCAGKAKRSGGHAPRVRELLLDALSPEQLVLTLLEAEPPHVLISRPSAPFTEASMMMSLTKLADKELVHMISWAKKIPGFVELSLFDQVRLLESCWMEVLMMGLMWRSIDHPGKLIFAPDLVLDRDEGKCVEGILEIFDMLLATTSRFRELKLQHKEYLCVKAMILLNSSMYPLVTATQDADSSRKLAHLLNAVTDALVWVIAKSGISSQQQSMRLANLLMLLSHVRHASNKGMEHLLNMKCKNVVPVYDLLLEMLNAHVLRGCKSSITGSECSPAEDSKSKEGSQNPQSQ
SMILES,outcome,AC50
CSC1=N[C@@](C)(c2ccccc2)C(=O)N1Nc1ccccc1,inactive,–
CC1=NNC(=O)N(/N=C/c2cccnc2)C1,inactive,–
CCOP(=O)(OCC)Oc1cc(C)nc(C(C)C)n1,inactive,–
CCCSP(=O)(OCC)Oc1ccc(Br)cc1Cl (configuration not stated),–,29.8 µM (active)
CC1(C(=O)Nc2ccc(O)c(Cl)c2Cl)CCCCC1,–,22.2 µM (active)
C[Si](Cn1cncn1)(c1ccc(F)cc1)c1ccc(F)cc1,inactive,–
CCCCSP(=O)(SCCCC)SCCCC,inactive,–
CCC(=NOC/C=C/Cl)C1=C(O)CC(C2CCOCC2)CC1=O (configuration not stated),inactive,–
CC(C)N(C(=O)SCC(Cl)=C(Cl)Cl)C(C)C,inactive,–
CCC(CC)Nc1c([N+](=O)[O-])cc(C)c(C)c1[N+](=O)[O-],–,12.6 µM (active)
CNc1cnn(-c2cccc(C(F)(F)F)c2)c(=O)c1Cl,inactive,–
CCNc1nc(Cl)nc(NC(C)(C)C#N)n1,inactive,–
CCOP(=S)(OCC)SCCSCC,inactive,–
CCCCN(CC)c1c([N+](=O)[O-])cc(C(F)(F)F)cc1[N+](=O)[O-],inactive,–
CC(C1CC1)C(O)(Cn1cncn1)c1ccc(Cl)cc1 (configuration not stated),–,29.6 µM (active)
COc1cccc(C(=O)NN(C(=O)c2cc(C)cc(C)c2)C(C)(C)C)c1C,inactive,–
CC(Oc1cccc(Cl)c1)C(=O)O (configuration not stated),inactive,–
CN(C)NC(=O)CCC(=O)O,–,50 µM (active)
CC(C)[C@H](C(=O)O[C@H](C#N)c1cccc(Oc2ccccc2)c1)c1ccc(Cl)cc1,inactive,–
CCOC(=O)CC(SP(=O)(OC)OC)C(=O)OCC (configuration not stated),inactive,–
CCc1cccc(C)c1N(C(=O)CCl)C(C)COC (configuration not stated),inactive,–
CNC(=O)ON=C(C)SC,inactive,–
CSc1nnc(C(C)(C)C)c(=O)n1N,inactive,–
CCCOCC(=Nc1ccc(Cl)cc1C(F)(F)F)n1ccnc1,inactive,–

# Target: Retinoic acid receptor alpha (Homo sapiens) (UniProt P10276)
# Assay: NVS_NR_hRAR_Antagonist: NovaScreen (NVS) Nuclear Receptor Binding Assay for human Retinoic Acid Alpha Receptor Antagonism (RAR) (AID 2283358)
# Method in brief: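 TR-FRET, cell-free, antagonist format; 2 h incubation after dosing; DMSO = baseline; signal loss fitted; 25 uM duplicate primary, then conc. series.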
# Sequence of Retinoic acid receptor alpha (Homo sapiens) (P10276 whole entry, looked up): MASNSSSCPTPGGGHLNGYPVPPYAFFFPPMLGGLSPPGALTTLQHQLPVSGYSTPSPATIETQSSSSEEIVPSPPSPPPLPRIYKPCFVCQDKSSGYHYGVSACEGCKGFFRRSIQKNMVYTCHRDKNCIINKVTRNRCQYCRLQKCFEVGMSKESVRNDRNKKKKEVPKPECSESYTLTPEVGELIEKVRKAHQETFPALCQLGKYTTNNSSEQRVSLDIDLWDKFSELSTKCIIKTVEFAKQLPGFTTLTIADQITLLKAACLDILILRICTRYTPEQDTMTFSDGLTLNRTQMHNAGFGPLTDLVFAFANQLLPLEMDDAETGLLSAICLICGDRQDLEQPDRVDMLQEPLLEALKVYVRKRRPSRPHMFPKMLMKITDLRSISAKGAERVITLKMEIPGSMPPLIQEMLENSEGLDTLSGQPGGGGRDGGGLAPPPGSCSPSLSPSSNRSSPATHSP
row,SMILES,outcome
1,CC1=NNC(=O)N(/N=C/c2cccnc2)C1,inactive
2,C#CC(C)(C)NC(=O)c1cc(Cl)cc(Cl)c1,inactive
3,CC(C)N(C(=O)SCC(Cl)=C(Cl)Cl)C(C)C,inactive
4,COP(=O)(OC)C(O)C(Cl)(Cl)Cl (configuration not stated),inactive
5,CNc1cnn(-c2cccc(C(F)(F)F)c2)c(=O)c1Cl,inactive
6,CCOP(=S)(OCC)SCCSCC,inactive
7,S=C1NCCN1,inactive
8,CCCCN(CC)c1c([N+](=O)[O-])cc(C(F)(F)F)cc1[N+](=O)[O-],inactive
9,CC(C1CC1)C(O)(Cn1cncn1)c1ccc(Cl)cc1 (configuration not stated),inactive
10,COc1cccc(C(=O)NN(C(=O)c2cc(C)cc(C)c2)C(C)(C)C)c1C,inactive
11,CCOC(=O)CC(SP(=O)(OC)OC)C(=O)OCC (configuration not stated),inactive
12,CCc1cccc(C)c1N(C(=O)CCl)C(C)COC (configuration not stated),inactive
13,CSc1nnc(C(C)(C)C)c(=O)n1N,inactive
